The panel holds about 83,000 compounds, 20% with a hit somewhere; the sample as a whole holds those more often.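 Growth was measured after 48 h exposure to one concentration of compound in 96-well plates. Values under 10 count as active.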 A number with no mark means an inactive call. Activity calls are given as the source filed them.
Key:
Assay in all cases: NCI-60 one-dose screen, 48 h (100 = growth as untreated, 0 = no growth, -100 = all killed)
Conditions in all cases: 10 µM unless noted
SR leukemia = tested on: SR leukemia
RPMI-8226 leukemia = tested on: RPMI-8226 leukemia
OVCAR-5 ovarian = tested on: OVCAR-5 ovarian
OVCAR-4 ovarian = tested on: OVCAR-4 ovarian
SK-OV-3 ovarian = tested on: SK-OV-3 ovarian
IGROV1 ovarian = tested on: IGROV1 ovarian
OVCAR-3 ovarian = tested on: OVCAR-3 ovarian
HS 578T breast = tested on: HS 578T breast
NCI/ADR-RES ovarian = tested on: NCI/ADR-RES ovarian
T-47D breast = tested on: T-47D breast
BT-549 breast = tested on: BT-549 breast
MDA-MB-435 melanoma = tested on: MDA-MB-435 melanoma
SW-620 colon = tested on: SW-620 colon
MCF7 breast = tested on: MCF7 breast
HCT-116 colon = tested on: HCT-116 colon
KM12 colon = tested on: KM12 colon
OVCAR-8 ovarian = tested on: OVCAR-8 ovarian
HCC-2998 colon = tested on: HCC-2998 colon

Row | SMILES | growth (SR leukemia) | growth (RPMI-8226 leukemia) | growth (OVCAR-5 ovarian) [%] | growth (OVCAR-4 ovarian) | growth (SK-OV-3 ovarian) | growth (IGROV1 ovarian) | growth (OVCAR-3 ovarian) | growth (HS 578T breast) | growth (NCI/ADR-RES ovarian) | growth (T-47D breast) | growth (BT-549 breast) | growth (MDA-MB-435 melanoma) | growth (SW-620 colon) | growth (MCF7 breast) | growth (HCT-116 colon) | growth (KM12 colon) | growth (OVCAR-8 ovarian) [%] | growth (HCC-2998 colon)
1 | CC1=C(C(=O)c2ccccc2)C(c2ccc3c(c2)OCO3)NC(=S)N1 (configuration not stated) | 6.28% (active) | 44% | 72.5 | 82.3% | 51.6% | 46.1% | 12.9% | 23.4% | 43.3% | 67.9% | 50.6% | -49.5% (active) | 24.2% | 22% | 20.1% | 20% | – | –
2 | CCOC(=O)c1cc(C(=O)c2cc(OC)cc(OC)c2)n2ccccc12 | 16.3% | 27.6% | 95.2 | 72.4% | – | – | -5.04% (active) | 39.4% | 12.4% | 49.3% | 35.7% | -4.66% (active) | 28.2% | 22.3% | 12.2% | 24.2% | 42.2 | 54.7%
3 | Cc1c2ccncc2c(C)c2c1c1ccccc1n2CCCCCC(=O)O | 65.1% | 86.3% | 109 | 94.3% | 95.6% | 76.9% | 93.1% | 88.5% | 80.1% | 86.5% | 89.4% | 99.2% | 82.4% | 77.6% | 75.8% | 82.3% | – | 104%
4 | Cc1c(N2CCCCC2)[nH]c2ccccc12 | 119% | 62.6% | 124 | 142% | 118% | 136% | 125% | 96.2% | 107% | 110% | 121% | – | 100% | 111% | 105% | 113% | – | 113%
5 | CC(C)(C)n1cc(-c2ccnc(NCCNS(=O)(=O)c3cccc4ccccc34)c2)c(-c2cccc(O)c2)n1 | 30.1% | 27.4% | 84.4 | 80.1% | 81.9% | 87% | 91% | 84.6% | 77% | 31.4% | 60.5% | 78.6% | 35.8% | 49.4% | 46.5% | 57.5% | – | 66.3%
6 | COC1CC(O)C2=C(CC3C(/C(C)=C\CC=C(C)C)CCC3(C)O2)C1=O (configuration not stated) | 86.4% | 93.6% | 114 | 113% | 107% | 110% | 109% | 98.6% | 103% | 94.9% | 107% | 109% | 104% | 99.4% | 98.9% | 107% | – | 105%
7 | COc1cc2c(c(OC)c1OC)C(=O)CC(c1cccc(C(=O)Nc3ccc(Br)cc3)c1)O2 (configuration not stated) | 22.2% | 14.6% | 89.4 | 45.6% | 76.2% | 67.4% | 65% | 91.4% | 36.1% | 20.3% | – | 30.3% | 85.8% | 42.9% | 46.6% | 62.9% | – | 92.1%
8 | COC1=C(OC)C(=O)C(CCCCCCCCCCO)=C(C)C1=O | 24% | 76% | 103 | -13.7% (active) | 82.7% | 57.7% | 69% | 92.6% | 29.2% | 19.3% | 87.4% | -51% (active) | 103% | 30.2% | 52.9% | 67.5% | – | 115%
9 | C=C(CNCCO)[C@@H]1CC[C@]2(CO)CC[C@]3(C)[C@H](CC[C@@H]4[C@@]5(C)CCC(NCCO)C(C)(C)[C@@H]5CC[C@]43C)[C@@H]12 (some centres not stated) | -22.9% (active) | 36.8% | 90.6 | 77.1% | 94.6% | 80.4% | 80% | 78.2% | 95% | 84.4% | 78.9% | 70.2% | 73.8% | 47.4% | 44.3% | 63.4% | – | 71.7%
10 | COc1ccc(-c2csc(NC(=O)CSc3nc(C)cc(=O)[nH]3)n2)cc1 | 118% | 96% | 112 | 104% | – | 101% | 103% | 96.8% | 96.9% | 89.2% | 86.1% | 108% | 101% | 92.8% | 102% | 100% | – | 117%
11 | COc1cccc(C2C(C#N)=C(N)Oc3c2ccc2ccccc32)c1 (configuration not stated) | 18.1% | 20.7% | 40.5 | 66.2% | 40.1% | 18.3% | -8.8% (active) | 52.1% | 6.19% (active) | 69.5% | – | 6.77% (active) | 30.3% | 10.8% | 5.1% (active) | 11.9% | – | 23.6%
12 | O=C(Oc1ccccc1)c1cc(O)c(O)c(O)c1 | 32.9% | 65.7% | 107 | 63.7% | 77.3% | 76% | 18.1% | 39.9% | 61.1% | 59.7% | 65.1% | – | 62.7% | 79.3% | 58.8% | 74.7% | – | 68.5%
13 | Cc1ccc(Nc2oc(-c3ccccc3)nc2[P+](c2ccccc2)(c2ccccc2)c2ccccc2)cc1 | 8.76% (active) | -38.3% (active) | 11.3 | 6.45% (active) | -33.7% (active) | -11.9% (active) | -30.7% (active) | -38.9% (active) | -52.3% (active) | -28.5% (active) | -21.5% (active) | -62.8% (active) | -48.2% (active) | -20.2% (active) | -66.4% (active) | -51.5% (active) | – | -89.4% (active)
14 | Cc1c(-c2cnc3ccc(Cl)cc3c2C(=O)O)nnn1-c1ccc(Cl)cc1 | 95.9% | – | 89.9 | 106% | 90.4% | 108% | 110% | 109% | 101% | 88% | 82% | – | 112% | 98.5% | 76.7% | 109% | 101 | 102%
15 | C(CCCSC1=NCCN1)CCSC1=NCCN1 | 95.9% | – | 89.8 | 98.2% | 112% | – | 107% | 104% | 94.4% | 101% | 112% | 103% | 98.2% | 97.5% | 90.7% | 113% | 98.4 | 103%
16 | COc1c(O[C@@H]2OC(CO)[C@H](O)[C@H](O)C2O)cc2oc3cc(O)c(CC=C(C)C)c(O)c3c(=O)c2c1CC=C(C)C (some centres not stated) | 102% | – | 108 | 115% | 97.7% | 91% | 99.7% | 96.2% | 101% | 70.8% | 102% | 94.3% | 104% | 92.8% | 88.8% | 106% | – | 95.9%

Reference: PubChem BioAssay (NCI)
